Assay outcomes as filed in PubChem.
Pf growth 96h: P. falciparum growth inhibition at 96 hour, primary screen for plastid delayed-death inhibitors | AID 504834 | Potency, µM (titrated, usually from 28.7 µM), inactives show at the top dose activity change, negative = inhibition, most hits filed as inhibitors | hit rate 6.9% among 320,000 | P. falciparum luciferase reporter growth, 96 h; further: potency means the concentration at half of the fitted maximal effect; on the % scale 0 is the no-effect control and ±100 the full control effect
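P. falciparum expressing integrated firefly luciferase, in erythrocytes at 2% hematocrit, 0.05% parasitemia, incubated with compounds 96 h at 37 C, 5% CO2. Growth inhibition read as loss of luminescence; two-generation exposure targets delayed-death apicoplast inhibitors.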
CHX counter: counter-screen for Shiga toxin inhibitors: cycloheximide protein synthesis inhibition | cell reporter, cycloheximide protein synthesis inhibition counterscreen | max response, % | hit rate 12% among 300,000 | AID 2314; in the data active means max response mostly above about 13%, no sharp cut-off; inactive means mostly below about 14%; further: read at 38.3 µM for the half of the compounds with a filed dose; 0% is about no effect
Shiga inhibitor: blocks Shiga toxin action in Vero cells. Vero cells, Shiga toxin protein synthesis inhibition reporter. inhibition, % at 38.7 µM. hit rate 9.2% among 290,000. AID 2315; in the data active means inhibition mostly above about 28%, no sharp cut-off; inactive means mostly below about 43%; further: 0% is about no effect
NS1 function inh: inhibitors of influenza NS1 protein function; Potency, µM (highest dose often 46.1 µM), for inactives: at the highest dose activity, positive = more growth; hit rate 0.4% among 270,000; AID 2326; calls by dose curve; further: potency means the concentration at half of the fitted maximal effect; actives are rising curves; nearly all actives have a fitted effect of over 50% in size
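In this qHTS, NS1 from influenza A is expressed in budding yeast, where it slows growth. Cells are switched from glucose to 2% galactose medium (pH 6.0, -URA), treated with compound, and growth recovery is read at OD600.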
Pf growth 48h: P. falciparum growth inhibition at 48 hours (one generation). P. falciparum luciferase growth in erythrocytes, 48 h. Potency, µM (doses to about 28.7 µM), without a hit: at the top dose activity change, negative = inhibition, most hits filed as inhibitors. hit rate 5.9% among 310,000. AID 504832; further: potency means the concentration at half of the fitted maximal effect; on the % scale 0 is the no-effect control and ±100 the full control effect
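Read-out is firefly luciferase luminescence from an integrated reporter in P. falciparum, so falling signal marks reduced parasite growth. Infected erythrocytes were at 2% hematocrit and 0.1% parasitemia (final) in Albumax-supplemented RPMI 1640.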
Giardia FBPA inh: blocks Giardia fructose-bisphosphate aldolase activity | A8B2U2 | purified Giardia FBPA | Potency, µM (highest dose often 59.6 µM), without a hit: at the top dose activity, negative = inhibition, hits mostly inhibitors | AID 2451 | hit rate 0.71% among 290,000; further: potency means the concentration at half of the fitted maximal effect; on the % scale 0 is the no-effect control and ±100 the full control effect; nearly all actives have a fitted effect of over 55% in size
Target sequence (A8B2U2 whole entry, looked up): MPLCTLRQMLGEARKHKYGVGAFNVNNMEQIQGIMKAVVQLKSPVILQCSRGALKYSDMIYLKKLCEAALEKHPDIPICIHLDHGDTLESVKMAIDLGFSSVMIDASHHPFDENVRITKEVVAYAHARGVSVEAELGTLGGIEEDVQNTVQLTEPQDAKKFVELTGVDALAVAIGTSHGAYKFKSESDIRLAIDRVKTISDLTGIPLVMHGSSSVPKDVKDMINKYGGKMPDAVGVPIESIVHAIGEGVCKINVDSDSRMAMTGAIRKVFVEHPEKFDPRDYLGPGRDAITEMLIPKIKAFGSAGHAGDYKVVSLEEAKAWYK
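Giardia FBPA (40 nM reagent) was preincubated 10 min at RT with compound (up to 57.5 uM final), then substrate plus GAPDH/TPI/NAD/arsenate coupling system with diaphorase/resazurin was added; resorufin fluorescence (525/598 nm) was read after 20 min.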
* marks the source's active call; other numbers are inactive results; ? = inconclusive; · = no result given; [ ] = another dose, or the depositor's remark. Sampled rows, rich in hits. Any-hit rate of the full collection: about 21%. Unless noted, the call rests on the fitted dose curve; in most records, active means well fitted curve in the direction sought with a large enough effect; inconclusive means small, poorly fitted or top-dose-only effect, or another doubt; inactive means no such curve, though single readings can be large; an effect the other way counts as inactive or inconclusive.

SMILES	Pf growth 96h	CHX counter	Shiga inhibitor	NS1 function inh	Pf growth 48h	Giardia FBPA inh
O=C1NCCn2ccc(=O)cc21	33.0%	1.0	-1.4	0.2%	15.2%	-8.7%
Cc1cccc(NC(=O)CN2C(=O)CCS(=O)(=O)c3ccccc32)c1C	?	-2.4	-2.7	5.5%	0.4%	-6.5%
COc1ccc(Nc2nc(=O)c3cc([N+](=O)[O-])ccc3s2)cc1	0.0%	3.6	-4.2	5.0%	8.0%	-10.5%
CS(=O)(=O)NN1C(=O)c2ccccc2NC1c1cccs1 (centres undefined)	-21.2%	-3.2	-9.4	·	-24.1%	-0.1%
CCC1=C(OC(=O)N(CC)CC)N2C(=O)OC(=NCCOC)[C@]2(Cc2ccccc2)[C@H]2C1=CC[C@H]1C(=O)N(CC)C(=O)[C@H]12	?	-3.4	-12.7	-4.1%	13.1µM*	0.2%
Cc1ccc(S(=O)(=O)N2CCCCC2)cc1C(=O)N(C)CCOc1ccccc1	-6.4%	1.3	16.8	-3.9%	24.8%	·
Cc1ccccc1-c1nc(S(=O)(=O)c2ccc(Br)cc2)c(NCc2cccnc2)o1	·	7.7	16.5	18.0%	13.1µM*	-2.4%
COc1ccc(-n2c(C)cc(C(=O)NC3CCCCC3)c2C)cc1	?	58.1*	94.3*	-3.1%	?	-29.9%
CC(C)(C)OC1NS(=O)(=O)OCC1NCOC(Cl)(Cl)Cl (centres undefined)	-21.8%	-2.6	-3.5	7.6%	30.9%	?
O=C(NCc1ccccc1)C1CCCN(S(=O)(=O)c2ccc(F)cc2)C1 (centres undefined)	11.7µM*	-3.1	-7.6	6.1%	-4.0%	·
COc1ccc(C2=NN(C(=O)c3ccccc3)C(c3ccc(OC)c(OC)c3)C2)c(OC(C)=O)c1 (centres undefined)	10.4µM*	-3.9	-6.5	-2.7%	11.7µM*	-3.5%
COc1cc(OC)cc(C(=O)NCc2ccc3c(c2)OCO3)c1	?	-1.6	-12.8	-4.2%	3.2%	3.0%
O=C(NC1CCN(S(=O)(=O)c2cccc(F)c2)CC1)c1ccc(F)cc1	10.4µM*	2.0	2.0	-2.4%	?	-1.0%
C#CCOCCOCCOCCNc1nc(N2CCN(C(=O)CCCCCCCCCCNC(=O)[C@H]([C@@H](C)CC)n3cc(CCCCN=C(N)N)nn3)CC2)nc(N2CCN(C(=O)CCCCCCCCCCNC(=O)[C@@H]([C@H](C)O)n3cc(C)nn3)CC2)n1	?	·	·	·	1.85µM*	·
COc1cc(N=c2ssnc2Cl)c(OC)cc1Cl	?	-1.7	-9.1	-166.3%	28.7%	?
COc1ccc(CCC(C)Nc2cccc(F)c2)cc1 (centres undefined)	?	18.4*	13.2	-17.9%	?	?
C/C(=C\C(=S)Nc1ccccc1)Nc1cccc2ccccc12	13.9%	41.5*	68.2*	3.2%	-8.5%	?
COc1ccc(S(=O)(=O)N(C)CC(=O)NCc2ccccn2)cc1	2.8%	-1.7	-5.9	0.8%	8.9%	3.6%
O=C(CSc1nnc(Cc2ccccc2)o1)c1ccc2c(c1)OCO2	7.5%	·	·	·	-23.6%	·
COc1ccc(C2/C=C\CN(CC(C)C)C(C)C(=O)N2Cc2ccc(F)cc2)cc1 (centres undefined)	·	31.2*	142.3*	·	·	-0.8%
Cc1noc(C)c1S(=O)(=O)N1CCCC(C(=O)NCc2ccccc2Cl)C1 (centres undefined)	5.86µM*	-2.4	-7.0	0.2%	1.4%	3.7%
N#Cc1ccc(OCC(=O)OCC(=O)c2ccc[nH]2)cc1	55.8%	·	·	·	5.4%	·
COc1cccc2sc(N(CCN(C)C)C(=O)c3ccc4c(c3)CCCC4)nc12	?	-0.9	27.9	-12.8%	10.4µM*	-11.4%
CC(=O)c1ccc(N2CCN(C(=S)Nc3cccc(Cl)c3)CC2)cc1	?	-1.5	-5.6	?	?	7.6%
CCNC(=O)N(CCOC)CC1CCCN(C2Cc3ccccc3C2)C1 (centres undefined)	?	-4.3	·	2.7%	-7.5%	-11.6%
SMILES	Pf growth 96h	CHX counter	Shiga inhibitor	NS1 function inh	Pf growth 48h	Giardia FBPA inh
COC(=O)C1C(=O)c2c([nH]c(C(=O)OCC3CCCO3)c2C)CC1C (centres undefined)	?	22.9*	57.6*	1.2%	90.1%	-9.4%
O=C(NCc1cccnc1)C1CCCN(Cc2cnn(-c3ccccc3)c2-n2cccc2)C1 (centres undefined)	11.7µM*	-1.4	-10.1	2.1%	·	0.7%
COCCN1CCN(C(=O)c2ccc3nc(Cc4ccccc4F)oc3c2)CC1	?	9.3	15.4	0.8%	-2.9%	·
O=C(O)CN1C(=O)/C(=C\c2cccc(OCc3ccc(Cl)cc3Cl)c2)SC1=S	?	22.4*	67.6*	?	52.5%	13.1%
O=C(Cc1ccc(Cl)cc1)Nc1ncccn1	8.1%	-2.1	-1.9	4.8%	11.6%	4.8%
COC(=O)[C@@H](NC(=O)N1CCN(C(=O)C2COc3ccccc3O2)CC1)C(C)C (some centres undefined)	4.1%	11.1	10.7	-2.9%	-10.8%	3.7%
COc1ccc(/C=N/NC(=O)c2ccoc2C)cc1COc1c(C)cccc1C	10.4µM*	32.8*	117.4*	-115.4%	?	-4.8%
CC(C)C[C@H](NC(=O)[C@H](Cc1ccccc1)NC(=O)CNC(=O)[C@H](CCC(=O)O)NC(=O)[C@H](CCCNC(=N)N)NC(=O)[C@H](C)NC(=O)[C@H](C)NC(=O)[C@@H](N)CC(=O)O)C(=O)N[C@@H](CC(=O)O)C(=O)N[C@H](C(=O)N[C@@H](CC(C)C)C(=O)N[C@H](C(=O)N[C@H](C(=O)N[C@@H](CC(C)C)C(=O)N[C@@H](Cc1cnc[nH]1)C(=O)N[C@@H](CCCNC(=N)N)C(=O)N[C@@H](C)C(=O)NCC(=O)N[C@@H](C)C(=O)N[C@@H](CCCNC(=N)N)C(=O)O)C(C)C)C(C)C)[C@@H](C)O	·	-4.4	13.7	·	·	-0.9%
O=C(NC1CC2CCCC(C1)N2S(=O)(=O)c1ccccc1)c1ccco1 (centres undefined)	9.7%	-5.4	-9.1	8.2%	?	-3.9%
O=C(N/N=C/c1c(O)n(CCc2ccccc2)c(=O)[nH]c1=O)c1ccccc1O	-10.7%	23.7*	28.7	-7.4%	1.3%	?
O=C(Nc1ccccc1O)c1ccc(Cl)cc1	?	42.0*	95.4*	-70.2%	5.86µM*	-7.6%
CCn1cc(C(=O)O)c(=O)c2cnc(N3CCN(C(=S)Nc4ccc(F)cc4)CC3)nc21	0.928µM*	5.7	1.9	5.4%	?	-8.1%
COc1nc(-c2ccc(Cl)cc2Cl)nc2ccccc12	?	2.2	-11.1	-7.3%	65.6%	8.6%
COc1ccc(-c2cc(C(=O)OCC(=O)Nc3ccc4c(c3)OCO4)c3ccccc3n2)cc1	?	6.4	21.2	-10.5%	-0.1%	-1.1%
COC(=O)c1cc2sccc2n1CC(=O)N1CCCc2ccccc21	?	-1.0	24.6	-12.2%	?	-13.4%
CCN(CC)c1ccc(/C=N/NC(=O)c2ccccn2)cc1	5.8%	26.0*	44.5*	-6.6%	220.6%	-22.1%
COc1ccc(OC)c(NC(=O)C2COc3ccccc3O2)c1 (centres undefined)	?	9.7	2.7	-71.0%	?	0.8%
